This passage reports Potency results from PubChem BioAssay (NCATS).

Experiment [1] in a line: Quantitative High-Throughput drug screen in 47 multiple myeloma cell lines against the NCATS MIPE library collection: Karpas417_ECACC cell viability assay (AID 1918961). The conditions noted are these: Karpas417 myeloma viability, CellTiter-Glo ATP luminescence, 48 h; viability (% of DMSO): at 45.8 µM (top of the series). The procedure, abridged:
(§1)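 qHTS of the MIPE 4.0 collection: 500 myeloma cells/well, 48 h drug exposure at 37C in 5% CO2, then CellTiter-Glo for 5 min at room temperature before luminescence reading.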
On the technique in general: Cellular ATP, detected with luciferase, serves as a proxy for viable cell number.

Experiment [2] in a line: Quantitative High-Throughput drug screen in 47 multiple myeloma cell lines against the NCATS MIPE library collection: JIM1_ECACC cell viability assay (AID 1918964). The procedure, abridged:
(§2)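 Myeloma cells (500 per well) were exposed to MIPE 4.0 compounds by pin transfer and incubated 48 hours at 37C, 5% CO2. Viability was read as ATP by CellTiter-Glo luminescence, normalised to DMSO (100%) and media-only (0%) wells.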

The nature of experiment [3]: Quantitative High-Throughput drug screen in 47 multiple myeloma cell lines against the NCATS MIPE library collection: INA6_PLB cell viability assay (AID 1918965; further: nearly all actives have a fitted effect of over 55% in size). The gist of the method: as §1
A short description of experiment [4]: Quantitative High-Throughput drug screen in 47 multiple myeloma cell lines against the NCATS MIPE library collection: H1112_PLB cell viability assay (AID 1918967; further: nearly all actives have a fitted effect of over 30% in size). The gist of the method: as §2
The nature of experiment [5]: Quantitative High-Throughput drug screen in 47 multiple myeloma cell lines against the NCATS MIPE library collection: Karpas25_ECACC cell viability assay (AID 1918968; further: nearly all actives have a fitted effect of over 35% in size). The procedure, abridged:
as §2

A short description of experiment [6]: Quantitative High-Throughput drug screen in 47 multiple myeloma cell lines against the NCATS MIPE library collection: KMS12PE_JCRB cell viability assay (AID 1918972). Further: nearly all actives have a fitted effect of over 30% in size. The procedure, abridged: as §1
A short description of experiment [7]: Quantitative High-Throughput drug screen in 47 multiple myeloma cell lines against the NCATS MIPE library collection: MMM1_PLB cell viability assay (AID 1918976). Further: nearly all actives have a fitted effect of over 35% in size. The procedure, abridged: (§3)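 Viability after 48 h drug exposure was measured as ATP-dependent luminescence. Cells, 500 per well, sat at 37 °C under 5% CO2; DMSO wells set 100%, media-only wells 0%.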

The nature of experiment [8]: Quantitative High-Throughput drug screen in 47 multiple myeloma cell lines against the NCATS MIPE library collection: MOLP8_DSMZ cell viability assay (AID 1918977). Further: nearly all actives have a fitted effect of over 45% in size. The procedure, abridged:
as §3

Experiment [9] in a line: Quantitative High-Throughput drug screen in 47 multiple myeloma cell lines against the NCATS MIPE library collection: MM1S_ATCC cell viability assay (AID 1918980). Further: nearly all actives have a fitted effect of over 45% in size. The gist of the method: as §3
Experiment [10] is described as follows: Quantitative High-Throughput drug screen in 47 multiple myeloma cell lines against the NCATS MIPE library collection: KHM11_PLB cell viability assay (AID 1918962). Further: nearly all actives have a fitted effect of over 35% in size. The procedure, abridged:
(§4)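 Inhibition of cell viability is measured here. Each line was plated at 500 cells per well, treated with MIPE 4.0 drugs, kept 48 hours at 37C, then assayed for ATP content by CellTiter-Glo luminescence.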

Experiment [11] in a line: Quantitative High-Throughput drug screen in 47 multiple myeloma cell lines against the NCATS MIPE library collection: JIM3_ECACC cell viability assay (AID 1918963; further: nearly all actives have a fitted effect of over 35% in size). The procedure, abridged:
as §4

The nature of experiment [12]: Quantitative High-Throughput drug screen in 47 multiple myeloma cell lines against the NCATS MIPE library collection: JJN3_DSMZ cell viability assay (AID 1918966; further: nearly all actives have a fitted effect of over 50% in size). The procedure, abridged: as §2
Experiment [13] can be described thus: Quantitative High-Throughput drug screen in 47 multiple myeloma cell lines against the NCATS MIPE library collection: KMS21BM_JCRB cell viability assay (AID 1918974). The conditions noted are these: ATP luminescence, 48 h; viability: at 45.8 µM (top of the series) unless noted. The procedure, abridged:
as §2

The nature of experiment [14]: Quantitative High-Throughput drug screen in 47 multiple myeloma cell lines against the NCATS MIPE library collection: KMS26_JCRB cell viability assay (AID 1918975). Further: nearly all actives have a fitted effect of over 45% in size. The gist of the method:
as §1

A short description of experiment [15]: Quantitative High-Throughput drug screen in 47 multiple myeloma cell lines against the NCATS MIPE library collection: NCIH929_DSMZ cell viability assay (AID 1918978). Further: nearly all actives have a fitted effect of over 35% in size. The procedure, abridged:
as §3

Experiment [16] in a line: Quantitative High-Throughput drug screen in 47 multiple myeloma cell lines against the NCATS MIPE library collection: KMS27_JCRB cell viability assay (AID 1918970). Further: nearly all actives have a fitted effect of over 30% in size. The gist of the method: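 Viability inhibition screen, 48 h compound exposure, luminescent ATP read-out.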
Experiment [17] in a line: Quantitative High-Throughput drug screen in 47 multiple myeloma cell lines against the NCATS MIPE library collection: KMS12BM_JCRB cell viability assay (AID 1918971). Further: nearly all actives have a fitted effect of over 35% in size. The procedure, abridged:
as §1

The nature of experiment [18]: Quantitative High-Throughput drug screen in 47 multiple myeloma cell lines against the NCATS MIPE library collection: KMS20_JCRB cell viability assay (AID 1918973). Further: nearly all actives have a fitted effect of over 45% in size. The procedure, abridged: as §2
A short description of experiment [19]: Quantitative High-Throughput drug screen in 47 multiple myeloma cell lines against the NCATS MIPE library collection: OCIMY1_PLB cell viability assay (AID 1918979). Further: nearly all actives have a fitted effect of over 35% in size. The gist of the method: as §3

Results filed as inconclusive are left out. The source made the active and inactive calls. The call rests on the fitted dose curve; in most records, active means well fitted curve in the direction sought with a large enough effect; inconclusive means small, poorly fitted or top-dose-only effect, or another doubt; inactive means no such curve, though single readings can be large; an effect the other way counts as inactive or inconclusive.
Potency means the concentration at half of the fitted maximal effect.

For `CC(C)c1noc(N2CCC(COc3ccc(-c4ccc(S(C)(=O)=O)cc4)nc3)CC2)n1`, the Potency entry in [1], in experiment [2], in [4] and in experiment [9] was “inactive” throughout. Also, the Potency is 1.87 µM (active) in [3]; 1.48 µM (active) in experiment [5]; 0.418 µM (active) in experiment [6]; 9.35 µM (active) in [7]; 418 nM (active) in experiment [8].
On to `CC[C@H](CO)Nc1nc(NCc2ccccc2)c2ncn(C(C)C)c2n1`, for which the Potency was 18.7 µM (active) in [10]; 26.4 µM (active) in [11]; 6.62 µM (active) in experiment [2]; 18.7 µM (active) in [12]; 20.9 µM (active) in [5]; 4.18 µM (active) in [13]. For the same compound, the Potency was 33.2 µM (active) in [14], 10.5 µM (active) in experiment [15] and 20.9 µM (active) in [9]. Besides, the Potency result in experiment [6] was “inactive”.
Turning to `COc1cc(OC2CCN(C)CC2)ccc1Nc1ncc2c(n1)n(C1CCCC1)c(=O)n2C`, the Potency in experiment [10] was 6.62 µM (active); in experiment [11], 11.8 µM (active); in experiment [2], 11.8 µM (active); in [3], 3.72 µM (active); in experiment [5], 6.62 µM (active); in experiment [16] it was 20900 nM (active). Further, the Potency in [17] was 9.35 µM (active); in experiment [6], 7.43 µM (active); in experiment [18] it was 7.43 µM (active); in experiment [14], 13.2 µM (active); in experiment [15], 6.62 µM (active); in experiment [9], 11.8 µM (active).
For the compound `CC(=O)OCC(=O)[C@@]1(O)[C@H](C)C[C@H]2[C@@H]3C=C(C)C4=Cc5c(cnn5-c5ccccc5)C[C@]4(C)[C@@H]3[C@@H](O)C[C@@]21C`, the Potency was 16.6 µM (active) in experiment [10]; 9.35 µM (active) in experiment [11]; 9.35 µM (active) in experiment [2]; 5.26 µM (active) in experiment [3]; 9.35 µM (active) in experiment [12]; 10.5 µM (active) in experiment [4]. For the same compound, the Potency in experiment [17] was 16.6 µM (active); in experiment [6], 8.33 µM (active); in experiment [14] it was 10.5 µM (active); in experiment [7], 16.6 µM (active); in [15] it was 8.33 µM (active); in [19], 9.35 µM (active).
In the case of `Cc1coc2c1C(=O)C(=O)c1c-2ccc2c1CCCC2(C)C`, the Potency is 7.43 µM (active) in experiment [10]; 6.62 µM (active) in experiment [11]; 16.6 µM (active) in experiment [3]; 11.8 µM (active) in experiment [12]; 8.33 µM (active) in experiment [4]; 8.33 µM (active) in [5]. For the same compound, the Potency in experiment [16] was 166 nM (active); in experiment [17], 5.26 µM (active); in experiment [18] it was 9.35 µM (active); in experiment [14], 2.96 µM (active); in experiment [19] it was 16.6 µM (active). Moreover, in [2], the Potency result is “inactive”.
Regarding `Cc1ccc2nc(NC(=O)CSc3nc4c(c(=O)n3-c3ccccc3)SCC4)sc2c1`, the Potency was 23.5 µM (active) in experiment [1]; 18.7 µM (active) in [11]; 8.33 µM (active) in experiment [3]; 11.8 µM (active) in [4]; 5.26 µM (active) in experiment [5]; 9.35 µM (active) in experiment [17]. In addition, the Potency is 11.8 µM (active) in experiment [13], 23.5 µM (active) in experiment [14] and 13.2 µM (active) in experiment [9].
With `CC(NCc1ccc2c(c1)nc(NC(=O)c1ccc(-c3cn[nH]c3)s1)n2CC(C)(C)O)C(C)(C)C` (centres undefined), the Potency in experiment [10] was 0.0935 µM (active); in [11], 0.209 µM (active); in experiment [2], 0.0469 µM (active); in [3], 0.0833 µM (active); in experiment [12] it was 0.264 µM (active); in [4], 0.469 µM (active). In addition, the Potency is 0.264 µM (active) in experiment [5]; 83.3 nM (active) in experiment [16]; 1.05 µM (active) in experiment [17]; 0.264 µM (active) in experiment [6]; 0.235 µM (active) in experiment [18]; 0.743 µM (active) in [14]. Further, the Potency in experiment [7] was 0.118 µM (active); in experiment [19] it was 1.05 µM (active); in experiment [9], 0.332 µM (active).
